Measurements from PubChem BioAssay AID2796 (The Scripps Research Institute Molecular Screening Center, 2010).
The campaign covered roughly 320,000 compounds. About 8,000 (2.5%) were called active. This excerpt belongs to a sample that is enriched for actives. A number with no mark means an inactive call. No stated cut-off is given here; in the data, active means activation above about 47%; inactive means the rest.

molecular target: Aryl hydrocarbon receptor (Homo sapiens) (UniProt P35869); test: AHR activators, primary screen, cell-based, luminescence, luciferase reporter, human (AID 2796); conditions: AHR-responsive luciferase reporter cells, at 5 µM, hits give high values;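 further: 0% = vehicle wells and 100% = reference agonist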
Sequence (P35869 whole entry, looked up): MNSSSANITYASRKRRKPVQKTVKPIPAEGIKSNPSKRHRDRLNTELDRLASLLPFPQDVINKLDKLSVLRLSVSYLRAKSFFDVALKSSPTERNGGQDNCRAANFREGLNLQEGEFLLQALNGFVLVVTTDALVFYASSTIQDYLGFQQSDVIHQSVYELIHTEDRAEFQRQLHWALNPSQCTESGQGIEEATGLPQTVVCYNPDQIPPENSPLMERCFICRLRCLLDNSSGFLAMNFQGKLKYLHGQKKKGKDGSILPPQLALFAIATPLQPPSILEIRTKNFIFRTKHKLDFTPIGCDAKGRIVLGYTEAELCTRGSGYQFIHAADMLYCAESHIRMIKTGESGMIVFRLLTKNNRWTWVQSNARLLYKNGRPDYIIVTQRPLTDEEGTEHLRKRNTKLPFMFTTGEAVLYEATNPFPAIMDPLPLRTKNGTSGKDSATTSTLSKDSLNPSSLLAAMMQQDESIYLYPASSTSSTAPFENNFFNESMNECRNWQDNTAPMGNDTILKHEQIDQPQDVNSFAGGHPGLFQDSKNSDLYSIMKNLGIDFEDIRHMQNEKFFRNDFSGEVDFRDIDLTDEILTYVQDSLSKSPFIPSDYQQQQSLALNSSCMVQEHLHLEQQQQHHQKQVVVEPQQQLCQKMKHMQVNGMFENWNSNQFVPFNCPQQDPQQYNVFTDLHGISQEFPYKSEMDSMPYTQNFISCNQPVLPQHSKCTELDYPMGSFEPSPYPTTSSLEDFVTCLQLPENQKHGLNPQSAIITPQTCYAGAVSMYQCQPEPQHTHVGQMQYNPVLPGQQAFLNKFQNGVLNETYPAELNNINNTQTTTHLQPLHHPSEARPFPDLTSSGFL

Row | SMILES | activation
1 | C#CCSc1nnc(-c2sc3ccccc3c2Cl)o1 | 89.2% (active)
2 | COc1ccc2ccn(C)c2c1 | 5.22%
3 | Cn1cccc1/C=N/NC(=O)c1ccc(OC(F)(F)C(F)F)cc1 | 3.37%
4 | Cc1noc(C)c1NC(=O)Nc1ccc2c(c1)C(=O)N([C@H](C)CO)C[C@H](C)[C@@H](CN(C)S(=O)(=O)c1cn(C)cn1)O2 | 0.71%
5 | COc1ccc(CCNC(=O)COC(=O)c2ncc(Cl)c(Cl)c2Cl)cc1OC | -0.83%
6 | CC[C@@]1(C(=O)OC)N[C@H](CN(C)C(C)=O)[C@@H]2C(=O)N(C)C(=O)[C@@H]21 | -0.36%
7 | NNC(=O)c1oc2nc(-c3ccccc3)cc(-c3ccco3)c2c1N | 76.1% (active)
8 | Fc1ccc(CSc2nnc(-c3cc4c(s3)-c3ccccc3CC4)o2)cc1 | 51.6% (active)
9 | CCOc1ccc(S(=O)(=O)Nc2cccc(C(=O)NCC3(N4CCCCC4)CCCCC3)c2)cc1 | -2.77%
10 | COc1ccccc1NC(=O)c1c(Br)cnn1C | 57.9% (active)
11 | COc1ccccc1Cn1c(C)nnc1-c1cnn(C)c1N | 4.53%
12 | COc1ccccc1C(=O)Nc1ccccc1C(=O)Nc1ccccc1 | 18.5%
13 | OCCCNc1nccc(-c2cc(Nc3cccc(Cl)c3)ncn2)n1 | -11.1%
14 | Cc1ccc(-c2nn(-c3ccccc3)cc2C(=O)NCCCN2CCCC2=O)cc1 | 1.15%
15 | O=[N+]([O-])c1ccc(Oc2ccc(F)cc2Br)c2ccncc12 | 15.1%
16 | COc1ccc(Cl)cc1C(=O)NNC(=S)NC1CCCC1 | 32.1%
17 | COc1ccc(C(=O)N2CCN(c3ccc(C(C)=O)cc3F)CC2)cc1S(=O)(=O)NC1CC1 | 2.09%
18 | CCSc1ccccc1C(=O)Nc1ccc2c(c1)OCO2 | 80.8% (active)
19 | CC1=CC=CC2=N/C(=N\S(=O)(=O)c3ccc(F)cc3F)c3ccccc3CN12 | 68.7% (active)
20 | COC(CNC(=O)c1ccc2c(c1)ncn2-c1cc(C)cc(C)c1)OC | 1.33%
21 | CC(C)CNC(=S)NNC(=O)c1nn(C)cc1Cl | -3.07%
22 | Cc1nc2c(ncn2-c2ccccc2)c(=O)n1NC(=O)CN1CCCC1 | 0.17%
23 | O=C(c1ccc(F)cc1)C1CCN(Cc2cn[nH]c2-c2ccccc2)CC1 | 3.88%
24 | CCNC(=S)N1CCN(S(=O)(=O)c2ccc(Cl)s2)CC1 | -1.16%
25 | CN(C(=O)COC(=O)Cn1cnc2c1c(=O)n(C)c(=O)n2C)C1(C#N)CCCCC1 | -0.97%

Row | SMILES | activation
26 | COCc1cc(C)nc(Nc2cc(C)ccc2C)c1C#N | 52.2% (active)
27 | COc1ccc(Cl)cc1C(=O)NNC(=S)NC(=O)/C=C/c1ccco1 | 4.8%
28 | Cc1cccc(COc2ccccc2/C=N/Nc2ccc([N+](=O)[O-])cc2)c1 | 50.4% (active)
29 | O=C(Nc1ccnc(-c2ccncc2)n1)c1cccs1 | 55.7% (active)
30 | COc1ccccc1C1=CC(=O)CCC1 | 0.36%
31 | CCCCOc1ccc(NC(=O)CSCC(=O)OCC)cc1 | -0.97%
32 | O=C(CCN1C(=O)c2ccccc2C1=O)NCCCn1ccnc1 | 6.16%
33 | COc1cc(NC(=O)COC(=O)c2cnc(C)cn2)c(C)cc1[N+](=O)[O-] | 49.4% (active)
34 | Cc1ccc(C(=O)N2CCN(S(=O)(=O)N3CCOCC3)CC2)cc1 | 4.12%
35 | Cc1c(CN2CCC(CO)(CCOc3ccccc3)CC2)[nH]c2ccc(Cl)cc12 | 6.78%
36 | COC(=O)c1[nH]c2cccc(C)c2c1NC(=O)CN1CCCc2ccccc21 | 26.4%
37 | N#Cc1nc(COc2ccc(-c3ccccc3)cc2)oc1NCc1cccnc1 | -4.66%
38 | O=C(COc1ccccc1)Nc1cc2c3c(c1)CC(=O)N3CCC2 | 8.04%
39 | COc1cccc(CN(C)CC2CCCN(CCc3ccc(Cl)cc3)C2)c1OC (stereo not given) | -2.92%
40 | CCOC(=O)N1CCN(C(=O)c2ccc3nc4cc(Cl)ccc4c(=O)n3c2)CC1 | 5.36%
41 | O=C(OCC(=O)N1CCCCC1)c1ccc(OC(F)(F)F)cc1 | 0.31%
42 | COc1cccc(-n2c(SCC(=O)NC3CCCCC3)nc3n[nH]c(C)c3c2=N)c1 | 104% (active)
43 | CC(=O)Nc1cccc(-c2csc(Nc3cccc(C)n3)n2)c1 | 61.1% (active)
44 | CC1(C)CC(CC(=O)O)C(=O)O1 (stereo not given) | -2.54%
45 | C/C(=N\Nc1ncc(Cl)cc1Cl)c1cccs1 | 1.11%
46 | CC(C)N(Cc1nnc(-c2ccccc2Br)o1)C(=O)c1cc(Cl)nc2ccccc12 | 18.6%
47 | Cn1c(Nc2cccc(Cl)c2)nc2ccccc21 | -1.72%
48 | O=c1c(/C=N/O)coc2ccc(Cl)cc12 | -0.55%
49 | CCc1cc(C(=O)OC)c(NC(=O)CC2Sc3ccc(C(F)(F)F)cc3NC2=O)s1 (stereo not given) | -1.22%
50 | Cc1c2cnn(CC(=O)NCc3ccccn3)c(=O)c2c(C)n1Cc1ccc(Cl)cc1 | 1.4%

Row | SMILES | activation
51 | Cc1ccc(-c2csc(-c3c[nH]c4ccccc34)n2)cc1 | 74.3% (active)
52 | O=S(=O)(NCC1CCCO1)c1cnc(Cl)c(Cl)c1 (stereo not given) | -2.6%
53 | Fc1ccc(-c2nnc(CSc3nnc(-c4ccc5c(c4)OCO5)o3)o2)cc1 | 11.2%
54 | O=C(CSc1cccc2cccnc12)N/N=C/c1cccnc1 | 150% (active)
55 | CC(Sc1nc2cc(Cl)ccc2s1)C(=O)Nc1ccc2c(c1)OCO2 (stereo not given) | 65.3% (active)
56 | COc1cc(NC(=O)c2ccc3c(c2)OCO3)ccc1NC(=O)c1cccs1 | 12.8%
57 | COCC1CCCN(Cc2cn[nH]c2-c2cc3ccccc3o2)C1 (stereo not given) | 4.44%
58 | Cc1c(NC(=O)c2coc(=O)c(Br)c2)c(=O)n(-c2ccccc2)n1C | 0.64%
59 | CCOC(=O)C1CCN(c2ncnc3c2c(-c2ccccc2)cn3-c2ccc(C)cc2)CC1 | -0.73%
60 | COc1ccc(C2Nc3ccccc3C(=O)N2c2ccc(F)cc2)cc1Cn1nnc2ccccc21 (stereo not given) | 4.17%
61 | Cc1cc(C)nc(N/N=C/c2c(C)oc3ccccc23)n1 | 11.9%
62 | COc1ccc(OC)c(S(=O)(=O)N2CCCC(C(=O)N3CCC(C(N)=O)CC3)C2)c1 (stereo not given) | -1.65%
63 | COC(=O)C1=C(C)N(c2ccc(C)cc2)/C(=C/c2ccc(O)cc2)C1=O | 2.06%
64 | COCCN(CCOC)S(=O)(=O)c1ccc(C(=O)Nc2nc3c(s2)CCc2ccccc2-3)cc1 | 11.6%
65 | CCc1noc(C)c1C(=O)Nc1nc2ccc(OC)cc2s1 | 1.93%
66 | CN(CC(=O)Nc1ccc(OC(F)F)cc1)S(=O)(=O)/C=C/c1ccccc1 | 3.23%
67 | Fc1ccc(Nc2nnns2)cc1 | -0.19%
68 | CCOc1ccc(N(CC(=O)NCCc2ccc(F)cc2)S(=O)(=O)c2ccccc2)cc1 | 0.85%
69 | CC(C)CNS(=O)(=O)c1ccc(C(=O)Nc2ccc3c(c2)OCO3)cc1 | 9.22%
70 | O=C(Nc1cccc(-n2cnnn2)c1)c1cccnc1 | 4.54%
71 | CC(=O)NCC(=O)N(C)C(C(=O)Nc1ccc2c(c1)OCCO2)c1ccccc1 (stereo not given) | 15%
72 | C/C(=N\N)c1c(-c2ccccc2)c2cc(Br)ccc2[nH]c1=O | 2.69%
73 | COc1ccc2nc(Nc3nc(-c4ccncc4)cs3)sc2c1 | 107% (active)
74 | Cc1ccc(NC(=O)Nc2cccnc2)cc1 | 83.7% (active)
75 | C/C(=N\Nc1nc2ccccc2[nH]1)c1cccs1 | 43.1%

Row | SMILES | activation
76 | CC(C)(C)OC(=O)C[C@@H]1C/C=C\C[C@@H](CC(=O)N(CCO)Cc2ccccc2)C(=O)N[C@H](Cc2ccccc2)COC1=O | 2.29%
77 | CCCCNC(=O)C1CCCNC1=O (stereo not given) | -1.12%
78 | CCC1C(=O)c2ccccc2N(C)C1=O (stereo not given) | 9.44%
79 | COc1ccc(CCNC(=O)COc2ccc3c(c2)OCO3)cc1 | 10%
80 | C=CCNc1nc(N)c(C(=C(C#N)C#N)c2ccccc2)s1 | 5.13%
81 | COCc1c(C(=O)OCC(=O)Nc2ccc(OC(F)F)cc2)oc2ccccc12 | -0.02%
82 | CCCNC(=O)c1cnc(-c2ccccc2)nc1-c1ccccc1 | 3.22%
83 | Brc1ccc(Nc2c3c(nc4ncnn24)CCC3)cc1 | 104% (active)
84 | Cn1nnnc1SCC(=O)Nc1nc2ccccc2s1 | 50.3% (active)
85 | CCOC(=O)N1CCN(C(=O)COCc2cc(-c3ccc4c(c3)OCO4)on2)CC1 | 0.94%
86 | Fc1ccc2[nH]c3c(N4CCSCC4)ncnc3c2c1 | 58.6% (active)
87 | Cc1cc(=O)oc2c3c(cc(OCC(=O)NCc4ccccn4)c12)OC(C)(C)CC3 | 4.58%
88 | COc1ccc2oc(-c3cccc(NC(=O)CSc4ccc(Cl)cc4)c3)nc2c1 | 28.6%
89 | NS(=O)(=O)c1ccc(-c2ccc(/C=C3\SC(=O)NC3=O)o2)cc1 | 125% (active)
90 | COc1cc(NC(=O)C2CCN(c3cnccn3)CC2)cc(OC)c1 | 5.78%
91 | Cn1ccnc1-c1nnn(-c2ccc(F)cc2)n1 | -1.09%
92 | CC1C(=O)Nc2ccccc2N1C(=O)c1ccc(F)cc1F (stereo not given) | 3.47%
93 | COc1cc(S(=O)(=O)N2CCN=C2c2ccccc2)ccc1Cl | 1.21%
94 | Cc1cc(C(=O)NNS(=O)(=O)c2ccccc2C(F)(F)F)nn1C(C)(C)C | 33.2%
95 | O=C1/C(=C/c2ccc3c(c2)OCO3)Oc2cc(OCC(=O)N3CC(O)C[C@H]3C(=O)O)ccc21 (stereo not given in full) | 0.62%
96 | COc1cc(C2OC(c3cc(OC)c(OC)c(OC)c3)C(C)C2C)cc(OC)c1OC (stereo not given) | 3.59%
97 | O=C(O)c1cccc(NC(=S)N/N=C/c2c[nH]c3ccccc23)c1 | 22%
98 | CCCCCCC(=O)Nc1nc(C)c(-c2csc(Nc3cccc(OC)c3)n2)s1 | 34.4%
99 | COC(C[C@@H]1O[C@@H]1C(=O)[C@@H](C)OCc1ccccc1)OC | -3.27%
100 | COc1cccc(/C(C)=N/Nc2ncc(Cl)cc2Cl)c1 | 53.5% (active)
